The whole screen tested about 320,000 compounds, of which about 1,300 (0.41%) were called active. Inconclusive results (about 3%) are left out. No rule for the calls is given here. These entries were drawn from the full list. Results with a measured potency or affinity are listed apart.
experiment: growth inhibition of non-replicating M. tuberculosis (AID 488890); conditions: Mycobacterium tuberculosis non-replicating, at 25 µM, stronger effect = higher value;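 also: plate controls were DMSO cells for no effect and high antibiotic wells for full effect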

Going from `CCOc1cc(C(=O)NCc2ccc(-c3nc4ccccc4o3)cc2)cc(OCC)c1OCC` to `CCc1ccc(OCc2ccc(C(=O)NCc3ccccn3)o2)cc1`, the inhibition rises from 5.09% to 64.5%.

Going from `O=C(Cc1ccc(Cl)cc1)N/N=C/c1ccccc1` to `O=C(N/N=C/c1ccccc1)c1ccc2c(c1)OCO2`, the inhibition rises from 16.8% to 51.5%.

Going from `Cc1ccc(/C=N\Nc2cn[nH]c(=O)c2Cl)cc1` to `COc1cc(/C=N/NC(=O)CCC(=O)Nc2ccc(C)cc2)ccc1O`, the inhibition rises from -3.74% to 2.61%.

First: CCc1ccccc1Nc1nc2ccccc2n1C
Second: CCn1c(=O)c(C(=O)Nc2ccccn2)c(O)c2ccccc21
The inhibition of the first is higher: 43.6% for the first, 27.7% for the second.

Compared with `CC(C)CNS(=O)(=O)c1ccc(S(=O)(=O)N2CCN(CCC#N)CC2)cc1`, `Cc1ccc(S(=O)(=O)ON=C2CCN(S(=O)(=O)c3ccccc3)CC2)cc1` is lower in inhibition: 6.46% for the first, -9.7% for the second.

Compared with `COc1cccc(/C=N/NC(=O)CNC(=O)c2ccc3c(c2)OCCO3)c1O`, `CCOc1cc(/C=N/NC(=O)c2ccc3c(c2)OCCO3)cc(Br)c1O` is higher in inhibition: -7.52% for the first, 11.1% for the second.

Compared with `COc1cc(/C=N/NC(=O)c2ccoc2C)cc(OC)c1O`, `Cc1occc1C(=O)N/N=C/c1cccnc1` is higher in inhibition: -10% for the first, -3.52% for the second.

Going from `COc1cccc(/C=N/NC(=O)N/N=C/c2cccc(OC)c2O)c1O` to `COc1cccc(C=NCCNC(=O)c2nonc2N)c1O`, the inhibition falls from -1.08% to -21.9%.

Compared with `O=C(N/N=C/c1ccc2c(c1)OCO2)c1ccc2c(c1)OCO2`, `Cc1cc(C(=O)N/N=C/c2c[nH]c3ccccc23)c(C)o1` is lower in inhibition: 23.3% for the first, 4.64% for the second.

Going from `CCN(CC(=O)Nc1sc2c(c1C#N)CCC(C)C2)Cc1nc2ccccc2c(=O)[nH]1` (stereo not given) to `CCNC(=O)COC(=O)c1cc(C)nc2ccccc12`, the inhibition falls from 5.89% to -1.86%.

Compared with `NC(=O)C1CCCN1` (stereo not given), `Cc1cc(F)ccc1NC(=O)C1CCCO1` (stereo not given) is lower in inhibition: 3.98% for the first, -3.85% for the second.

Going from `CC1(C)CC(=O)c2cnc(NCC3CCCO3)nc2C1` (stereo not given) to `Cc1cc(C)c2nc(SC3CCOC3=O)cc(C)c2c1` (stereo not given), the inhibition rises from -8.53% to 0.02%.

Going from `COC(=O)CSc1nnc2c3c4c(sc3nc(-n3nc(C)cc3C)n12)COC(C)(C)C4` to `C=CCn1c(CCNC(=O)c2cccs2)nnc1SCC(=O)Nc1cccc(Cl)c1C`, the inhibition rises from 0.76% to 40.6%.

First: O=C1c2ccccc2C(=O)N1CCC#Cc1ccc2cc(CCCO)oc(=O)c2c1
Second: CCCCCCn1c(=O)c(C(=O)Nc2ncccc2O)c(O)c2ccccc21
The inhibition of the first is lower: 12.8% for the first, 67.8% for the second.

Compared with `O=C(c1ccc(COc2ccccc2Cl)o1)N1CCCC1`, `O=C(Nc1ccccn1)c1ccc(COc2ccccc2Cl)o1` is higher in inhibition: -8.31% for the first, 72.4% for the second.

First: CCOc1ccc(OCc2ccc(C(=O)O)o2)cc1
Second: COc1ccccc1NC(=O)c1ccc(CSc2ccccc2)o1
The inhibition of the first is lower: 18.9% for the first, 68.3% for the second.

Compared with `N/C(=N\N=C\c1cccs1)SC1CC(=O)N(c2ccc(Br)cc2)C1=O` (stereo not given), `CSc1ccccc1NC(=O)c1ccc(N2CCCC2=O)cc1` is higher in inhibition: 7.06% for the first, 7.7% for the second.

Compared with `Cc1cccc(C)c1NC(=O)Cc1cccs1`, `Cc1cccc(C)c1NC(=O)c1ccc([N+](=O)[O-])s1` is higher in inhibition: 3.18% for the first, 67% for the second.

Compared with `CC12CCC(C/C1=N\OC(=O)c1c(F)cccc1F)C2(C)C` (stereo not given), `CC1(C)CC2CC(C)(CN2C(=O)COC(=O)c2cccnc2Cl)C1` (stereo not given) is higher in inhibition: -9.61% for the first, 14.2% for the second.

First: CC(=O)Nc1ccc(Oc2nc(C(F)(F)F)nc3ccccc23)cc1
Second: CC(=O)Nc1ccc(S(=O)(=O)Nc2nccc(C)n2)cc1
The inhibition of the first is lower: 1.04% for the first, 20.2% for the second.

Going from `COCC1CCCCN1Cc1cn(-c2ccccc2)nc1-c1ccc2c(c1)OCO2` (stereo not given) to `COC(=O)c1cccc(CSc2nnc(-c3ccco3)n2-c2ccccc2)c1`, the inhibition rises from 0.23% to 24%.

Compared with `C=CCn1c(C)cc(C2=NNC(=NC(C)(C)C)SC2)c1C`, `C=CCN=C1NN=C(c2cc(C)n(CC=C)c2C)CS1` is lower in inhibition: 27% for the first, -5.39% for the second.

Going from `Cc1cccc(NC(=O)c2cc3cc([N+](=O)[O-])ccc3s2)n1` to `Cc1ccnc(NS(=O)(=O)c2ccc(NC(=O)c3ccc(Cl)cc3[N+](=O)[O-])cc2)n1`, the inhibition falls from 16.8% to -0.5%.

Compared with `CN(C)NC(=O)c1ccc([N+](=O)[O-])s1`, `CCN(CC)C(=O)CSc1ccc(C(F)(F)F)cc1[N+](=O)[O-]` is lower in inhibition: 11.4% for the first, -2.61% for the second.

Compared with `O=C(Nc1ccccc1F)c1cc(C(=O)Nc2ccccc2F)cc([N+](=O)[O-])c1`, `COC(=O)c1ccc(NC(=O)c2cccc(NC(=O)c3ccccc3)c2)cc1` is higher in inhibition: 5.63% for the first, 32% for the second.

Compared with `O=c1[nH]c2c(c(=O)n1C1CCCCC1)CCC2`, `O=C(Nc1c2c(nn1-c1ccc(F)cc1)CS(=O)(=O)C2)C1CCCC1` is lower in inhibition: -6.62% for the first, -10.4% for the second.

Compared with `C=CCC(C=C)S(=O)(=O)c1ccc(C)cc1` (stereo not given), `CC(=O)Nc1ccc(S(=O)(=O)n2cnc(C)c2)cc1` is lower in inhibition: -2.81% for the first, -2.83% for the second.

First: CCCCCC1CC(/C(C)=N/NC(N)=O)OC1=O (stereo not given)
Second: N#CC/C(N)=N/NC(=O)CCCNc1ncc(C(F)(F)F)cc1Cl
The inhibition of the first is higher: 9.08% for the first, 0.45% for the second.

Going from `O=C(c1ccc(-c2nc3ccccc3s2)s1)N1CCOCC1` to `CCN1CCN(C(=O)c2ccc(-c3nc4ccccc4s3)s2)CC1`, the inhibition rises from -4.2% to -3.89%.

Compared with `COCCNC(=O)c1nc2ccccc2s1`, `COCCNC(=O)COC(=O)CSCc1nc2ccccc2s1` is lower in inhibition: 52.5% for the first, -4.84% for the second.

Compared with `Cc1noc(C)c1COC(=O)c1ccc(-c2nc3ccccc3s2)s1`, `COc1ccccc1C1C(C(=O)c2ccco2)=C(O)C(=O)N1c1cc(C)on1` (stereo not given) is higher in inhibition: 9.44% for the first, 16.5% for the second.

Compared with `O=S(=O)(Nc1ccc2cn[nH]c2c1)c1ccc(C(F)(F)F)cc1`, `Cc1ccc2cccc(NS(=O)(=O)c3ccccc3)c2n1` is higher in inhibition: 21.1% for the first, 64.3% for the second.

Going from `Cc1ccc(S(=O)(=O)NCc2ccccc2)cc1C(=O)NCCc1ccc(S(N)(=O)=O)cc1` to `CCN(CC)c1ccc(S(=O)(=O)N2CCOCC2)cc1NC(=O)CNCc1ccccc1`, the inhibition falls from -1.65% to -9.09%.

First: CSc1ncc(CN2CCN(C3CCCC3)C(CCO)C2)cn1 (stereo not given)
Second: FC(F)(F)c1nnc2ccc(N3CCCCCC3)nn12
The inhibition of the first is lower: 6.95% for the first, 8.69% for the second.

Going from `Cc1cc2oc(=O)cc(CN(C)Cc3cccc(F)c3)c2cc1C` to `CCOc1cc(/C=N/NC(=O)Cn2nc([N+](=O)[O-])cc2C)cc(Br)c1OCc1ccccc1C`, the inhibition falls from 12.8% to -2.93%.

Compared with `Cc1ccc(/C=C/C(=O)O)cc1S(=O)(=O)NCCCO`, `C/C(CC(=O)Nc1ccc(Cl)cc1Cl)=N\NC(=O)C(=O)NCCO` is higher in inhibition: -0.14% for the first, 24.8% for the second.

First: Cc1cc(C)nc(NN2C(=O)C=CC2=O)n1
Second: Cc1cc(C)n(-c2cccc3cccnc23)n1
The inhibition of the first is lower: -13.2% for the first, -3.86% for the second.

First: C=CCC1(CC=C)CCCN1C(=O)CC1C(=O)NCCN1Cc1cccc(OC)c1OC (stereo not given)
Second: CCOC(=O)N1CCN(C(=O)C2c3cc(OC)c(OC)cc3C(=O)N3CCc4ccccc4C23)CC1 (stereo not given)
The inhibition of the first is lower: -15.7% for the first, -11.4% for the second.

Going from `Cc1n[nH]c(C)c1CCCCOc1ccccc1` to `COc1ccc(OCCCCc2c(C)n[nH]c2C)cc1`, the inhibition rises from 78.1% to 78.2%.

First: COc1ccc(OCCCc2c(C)n[nH]c2C)cc1
Second: COc1cccc(OCCc2c(C)n[nH]c2C)c1
The inhibition of the first is lower: -13.9% for the first, 30.4% for the second.

First: Cc1ccc2c(c1)N(C(=O)CCC(=O)Nc1ccccc1Br)CC(C)O2 (stereo not given)
Second: Cc1ccc(C)c(NC(=O)CN(C)C(=O)CN2C(=O)NC3(CCc4ccccc43)C2=O)c1 (stereo not given)
The inhibition of the first is lower: -2.28% for the first, 18.4% for the second.

Going from `CC(=O)C1=C(C)Nc2ncnn2C1c1ccc(O)cc1` (stereo not given) to `CCn1c(=O)c(C(=O)Nc2ncccc2O)c(O)c2ccccc21`, the inhibition rises from -8.89% to 23.7%.

First: O=C(COC(=O)/C=C/c1ccc(F)cc1)Nc1cccc(S(=O)(=O)N2CCCC2)c1
Second: Cc1cc(C)c2nc(NNC(=O)c3ccc(S(=O)(=O)N4CCCC(C)C4)cc3)sc2c1 (stereo not given)
The inhibition of the first is higher: 17.9% for the first, -16.4% for the second.

Compared with `FC(F)(F)c1nnc2ccc(N3CCCCC3)nn12`, `FC(F)(F)c1nnc2ccc(N3CCCC3)nn12` is higher in inhibition: -3.88% for the first, 1.54% for the second.

First: FC(F)(Cl)c1nnc2ccc(Sc3ccccn3)nn12
Second: Cc1ccc2nnc(Cl)n2n1
The inhibition of the first is lower: -6.69% for the first, -5.68% for the second.

Compared with `Clc1ccc2nncn2n1`, `CN1C(=O)Cn2c1nc1ccccc12` is lower in inhibition: 1.77% for the first, -4.7% for the second.

Going from `O=C(Nc1ccc(F)cc1)c1ccc(CSc2ccccc2)o1` to `COc1ccc(NC(=O)NNC(=O)c2ccc3ccccc3c2)cc1OC`, the inhibition falls from 77.5% to -2.52%.

Compared with `CN1CCN(c2nc3c(c(=O)[nH]c(=O)n3C)n2Cc2ccccc2F)CC1`, `Nc1c(N(CCC2=CCCCC2)C(=O)c2ccc([N+](=O)[O-])o2)c(=O)[nH]c(=O)n1Cc1ccccc1` is higher in inhibition: -2.87% for the first, 38.8% for the second.

Going from `COc1ccc(S(=O)(=O)/N=C2/C=CC(=O)C(C)=C2C)cc1` to `Cc1ccc2c(c1)/C(=N/OS(=O)(=O)c1ccccc1)CCS2`, the inhibition falls from 24.9% to 1.31%.

Going from `CC1=C/C(=N\OC(=O)/C=C/c2ccccc2)C(C)=CC1=O` to `CN(C(=O)COC(=O)c1n[nH]c(=O)c2ccccc12)c1ccccc1`, the inhibition falls from 54.5% to -7.8%.

Compared with `CC(Cc1cccnc1)NC(=O)c1cc(COc2ccc(F)cc2Cl)on1` (stereo not given), `CCCn1c(=O)c(C(=O)Nc2ncccc2O)c(O)c2ccccc21` is higher in inhibition: 15.8% for the first, 66.8% for the second.

Compared with `Nc1nonc1C(=O)NCCN=Cc1ccccc1O`, `NC(=O)COC(=O)CNC(=O)c1sc2ccccc2c1Cl` is higher in inhibition: -0.48% for the first, 8.7% for the second.

First: CCOC(=O)N1CCC(NC(=O)C2CCN(C(=O)c3cc4oc(C)cc4n3Cc3c(F)cccc3Cl)CC2)CC1
Second: NC(=O)NC(=O)COC(=O)c1sc2ccccc2c1Cl
The inhibition of the first is higher: 5.49% for the first, 1.75% for the second.

Going from `CCc1nc2nc(C)c(NS(=O)(=O)c3cccs3)c(=O)n2[nH]1` to `COCc1nnc(NC(=O)c2sc3ccccc3c2Cl)s1`, the inhibition rises from -14.6% to 37.3%.

Compared with `Cc1cnc(NC(=O)c2sc3ccccc3c2Cl)s1`, `COc1ccc(/C=N\Nc2ccc([N+](=O)[O-])cc2[N+](=O)[O-])c(C(=O)O)c1OC` is higher in inhibition: -6.31% for the first, 39.2% for the second.

First: CCOc1ccc(Br)cc1/C(C)=N\NC1=NCCN1
Second: COc1ccc(Br)cc1/C(C)=N/NC1=NCCN1
The inhibition of the first is higher: 38% for the first, 21.5% for the second.

First: O=C1Nc2c(c(=O)[nH]c(=O)n2-c2ccc(F)cc2)C1(NS(=O)(=O)c1ccccc1)C(F)(F)F (stereo not given)
Second: O=C(CNC(=O)c1[nH]cnc1C(=O)NC(c1ccccc1)c1ccccc1)OCc1ccccc1
The inhibition of the first is lower: -0.54% for the first, 44.5% for the second.

For `CCOc1ccc(/C=N/NC(=S)NC2CC3CC2C2C=CCC32)cc1` (stereo not given), the inhibition was -7.06%.

Reference: PubChem BioAssay AID488890 (Southern Research Specialized Biocontainment Screening …, 2010)
